Compound activity deposited in PubChem by University of Pittsburgh Molecular Library Screening Center.
This excerpt belongs to a sample that is enriched for hits.
YopH inh = YopH (Yersinia) phosphatase inhibition | fluorescence Ex485/Em525 | inhibition, % (no concentration beside the values) | 140,000 tested, 0.16% active | AID 898; in the data active = inhibition above about 50%
An asterisk follows results filed as active.

SMILES	YopH inh
Cn1c(SCC(=O)n2c3c(c4ccccc42)CCCC3)nnc1-c1ccccc1	5
Cn1c(=O)c(-c2ccccc2)nn2c3ccccc3nc12	-7
COc1cccc(-c2ccc(=O)n(CC(=O)Nc3ccc(C(=O)N4CCCC4)cc3)n2)c1	-3
CC[C@@H](CO)NC(=O)[C@@H]1C=C2c3cccc4c3c(cn4C)C[C@H]2N(C)C1	64*
Cc1nc2c(=O)n(C)c(=O)nc-2n(C)n1	101*
O=[N+]([O-])c1ccc(N2CCN(CCO)CC2)cc1NCc1ccco1	-27
COc1cc(CN(C)CCc2ccccn2)cc(OC)c1OC	-36
C/C(=N\OC(=O)c1ccc(C)cc1)c1sc(C)nc1C	-9
CC(=O)N1CCN(c2ccc(NCc3cccs3)cc2)CC1	-26
Cc1nnc(SCC(=O)Nc2ncc3c(n2)CCCC3=O)s1	-29
O=C(NC1CCCCC1)c1ccc(S(=O)(=O)N2CCOCC2)cc1	-48
CCOC(=O)N1CCN(C(=O)Cn2c(C)cc3ccccc3c2=O)CC1	55*
Cc1ccc(C2=NC3(CCCCCC3)NC2=S)cc1	-21
Cc1c(C=O)c(=O)n(-c2ccccc2)n1-c1ccccc1	-5
N#CC(C#N)=c1ccc2c(c1)NC1(CCCCC1)N=2	92*
Cc1cc(-c2n[nH]c(=S)n2Cc2ccco2)n(C)n1	-35
COc1ccc(CCNC(=O)c2ccc(CS(=O)(=O)c3ccc(Cl)cc3)o2)cc1OC	-13
CC1=C(C(=O)O)N2C(=O)C(NC(=O)c3nn(C)cc3Cl)C2SC1 (stereo not drawn)	-36
O=C(NC(C(=O)O)c1ccccc1)c1ccc(S(=O)(=O)N2CCOCC2)cc1 (stereo not drawn)	50*
CCCCNC(=O)c1c(N)n(CCCOC)c2nc3ccccc3nc12	9
Cc1cc(C)nc(N2CCCC(C(=O)NCCc3cccc(F)c3)C2)n1 (stereo not drawn)	-42
COc1cc(C2C(C(=O)OC(C)C)=C(C)Nc3[nH]c(=O)[nH]c(=O)c32)ccc1O (stereo not drawn)	51*
Nc1nnc(CC(=O)N/N=C\c2cc([N+](=O)[O-])ccc2O)s1	-42
O=C(CSc1nncs1)N1c2ccccc2Sc2ccccc21	-12
O=C(NC(=S)N1CCN(C(c2ccccc2)c2ccccc2)CC1)c1ccc(S(=O)(=O)N2CCOCC2)cc1	-21
SMILES	YopH inh
CCN(C(=O)c1cn(C)c(=O)c2cc(OC)c(OC)cc12)c1cc(OC)ccc1OC	-33
Cc1noc(NS(=O)(=O)c2ccc(NC(=O)CCCOc3ccc(Cl)cc3Cl)cc2)c1C	92*
O=C(CN1CCN(C(=O)c2cccs2)CC1)NC1CCCCC1	-54
CCOc1ccccc1C1N(c2ccc(OC)cc2)C(=O)C2CCCN21 (stereo not drawn)	-45
C=CCc1cccc2cc(C(=O)NC(C)(C)C)c(=O)oc12	-25
Cc1noc(NS(=O)(=O)c2ccc(NC(=O)COc3ccc(Cl)cc3Cl)cc2)c1C	-31
O=C(c1ccc(-n2c(SCc3cc(F)ccc3F)nc3ccccc3c2=O)cc1)N1CCOCC1	3
COc1ccc(OC)c(NC(=O)Nc2cc(NC(=O)Nc3cc(OC)ccc3OC)c(C)nc2C)c1	-5
CCCCn1c(NC(=O)c2ccccc2)c(C#N)c2nc3ccccc3nc21	60*
Cc1c(NC(=O)C2(c3ccc(Cl)cc3)CCCC2)c(=O)n(-c2ccccc2)n1C	-6
COC(=O)[C@H]1[C@H](C(=O)OC)[C@@H](C(=O)OC)N(c2ccc(OC)cc2)[C@@H]1C(=O)OC	-21
C=CCc1cccc2cc(C(=O)Nc3ccc(S(=O)(=O)Nc4nnc(CC)s4)cc3)c(=O)oc12	75*
Cc1cccc(NC(=O)c2cc(Cl)sc2Cl)c1C	-13
O=C(Nc1nnc(SCc2ccc(Cl)cc2)s1)c1ccco1	-48
COC(=O)c1ccc(CSc2nc3ccccc3c(=O)n2-c2ccc(OC)c(OC)c2)o1	-18
Fc1cnc(N2CCc3ccccc32)nc1N1CCc2ccccc21	-11
O=C(CSc1nnc(-c2ccccc2)o1)n1c2c(c3ccccc31)CCCC2	56*
Cc1cccc(OCCCC(=O)Nc2ccc(S(=O)(=O)Nc3onc(C)c3C)cc2)c1	-10
Cc1ccc(-c2nnc(SCC(=O)n3c4c(c5ccccc53)CCCC4)o2)cc1	-17
O=C(N/N=C/c1ccc(OCCCF)cc1)c1cc(OCC(F)(F)F)ccc1OCC(F)(F)F	-35
CCc1ccc(C2C(C#N)=C(N)SC(N)=C2C#N)s1	-27
Cc1ccc(-c2cc(C(=O)Nc3cc(C)ccc3C)[nH]n2)c(O)c1	-21
O=C(CN1C(=O)C2CC=CCC2C1=O)Nc1nnc(SCc2c(Cl)cccc2Cl)s1 (stereo not drawn)	-1
Cc1ccc(C(C[N+](=O)[O-])c2c(C)[nH]n(-c3ccccc3)c2=O)cc1 (stereo not drawn)	83*
Cc1cc(O)c(C(C[N+](=O)[O-])c2ccc(Cl)cc2)c(=O)o1 (stereo not drawn)	-19
Cc1csc(N2CCc3ccccc32)n1	54*
Cc1ccc(C(=O)c2coc3c2C(=O)C(=O)c2ccccc2-3)cc1	-14
